Experimental data from the supplement of paper PMC9694430.
Where a name gives a salt, the structure may show the parent alone.

Experiments:
Test in all cases: thermal shift delta Tm vs DMSO control; higher = stronger stabilization (binding)
Details in all cases: 12.5 µM; protein concentration 2 µM
LOC_OS01G57100-cb003 = tested on: LOC_OS01G57100-cb003
How it was run: (§1)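 Heating from 25°C to 95°C at 0.05°C/s, fluorescence was recorded for 19.5 μl wells of 2 μM E. coli-expressed, purified rice kinase domain in 100 mM potassium phosphate pH 7.5, 150 mM NaCl, 10% glycerol and 5 × SYPRO Orange with compound in DMSO. Boltzmann fits gave melting temperatures for this differential scanning fluorimetry assay. The shift reported is the mean of three replicates against the DMSO-only protein.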

LOC_OS01G60330-cb001 = tested on: LOC_OS01G60330-cb001
How it was run: as §1

LOC_OS01G60700-cb002 = tested on: LOC_OS01G60700-cb002
How it was run: as §1

LOC_OS01G63280-cb003 = tested on: LOC_OS01G63280-cb003
How it was run: as §1

LOC_OS01G67340-cb003 = tested on: LOC_OS01G67340-cb003
How it was run: as §1

LOC_OS01G70970-cb002 = tested on: LOC_OS01G70970-cb002
How it was run: as §1

LOC_OS02G07810-cb001 = tested on: LOC_OS02G07810-cb001
How it was run: as §1

LOC_OS02G08530-cb003 = tested on: LOC_OS02G08530-cb003
How it was run: as §1

LOC_OS02G14120-cb001 = tested on: LOC_OS02G14120-cb001
How it was run: as §1

LOC_OS02G17970-cb001 = tested on: LOC_OS02G17970-cb001
How it was run: as §1

LOC_OS02G45750-cb003 = tested on: LOC_OS02G45750-cb003
How it was run: as §1

LOC_OS02G54510-cb004 = tested on: LOC_OS02G54510-cb004
How it was run: as §1

LOC_OS03G04050-cb001 = tested on: LOC_OS03G04050-cb001
How it was run: as §1

LOC_OS03G12390-cb001 = tested on: LOC_OS03G12390-cb001
How it was run: as §1

LOC_OS03G27990-cb004 = tested on: LOC_OS03G27990-cb004
How it was run: as §1

LOC_OS03G50450-cb001 = tested on: LOC_OS03G50450-cb001
How it was run: as §1

LOC_OS03G50810-cb003 = tested on: LOC_OS03G50810-cb003
How it was run: as §1

LOC_OS04G35114-cb001 = tested on: LOC_OS04G35114-cb001
How it was run: as §1

LOC_OS04G38480-cb003 = tested on: T1, LOC_OS04G38480-cb003
T1 sequence (whole entry): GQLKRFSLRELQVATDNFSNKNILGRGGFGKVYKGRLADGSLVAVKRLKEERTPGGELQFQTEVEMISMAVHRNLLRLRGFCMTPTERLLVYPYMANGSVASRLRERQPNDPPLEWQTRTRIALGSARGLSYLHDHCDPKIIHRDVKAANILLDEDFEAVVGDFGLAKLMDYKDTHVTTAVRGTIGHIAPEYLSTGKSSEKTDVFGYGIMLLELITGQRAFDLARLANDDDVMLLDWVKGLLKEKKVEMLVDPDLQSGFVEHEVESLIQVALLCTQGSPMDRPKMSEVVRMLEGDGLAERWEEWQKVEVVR
How it was run: as §1

LOC_OS04G41100-cb001 = tested on: T2, LOC_OS04G41100-cb001
T2 sequence (whole entry): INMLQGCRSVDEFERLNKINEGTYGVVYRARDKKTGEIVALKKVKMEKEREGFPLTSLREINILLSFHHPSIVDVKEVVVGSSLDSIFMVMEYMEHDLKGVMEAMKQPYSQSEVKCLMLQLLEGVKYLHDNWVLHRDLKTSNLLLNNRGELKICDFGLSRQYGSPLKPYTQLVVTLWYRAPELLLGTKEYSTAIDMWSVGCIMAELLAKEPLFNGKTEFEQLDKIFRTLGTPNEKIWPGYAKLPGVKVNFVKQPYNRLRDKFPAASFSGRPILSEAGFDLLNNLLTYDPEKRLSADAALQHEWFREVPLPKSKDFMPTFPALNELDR
How it was run: as §1
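Also: purified Escherichia coli-expressed rice kinase domain construct.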

Row | Structure (SMILES) | thermal shift delta Tm (LOC_OS01G57100-cb003) | thermal shift delta Tm (LOC_OS01G60330-cb001) | thermal shift delta Tm (LOC_OS01G60700-cb002) | thermal shift delta Tm (LOC_OS01G63280-cb003) | thermal shift delta Tm (LOC_OS01G67340-cb003) | thermal shift delta Tm (LOC_OS01G70970-cb002) | thermal shift delta Tm (LOC_OS02G07810-cb001) | thermal shift delta Tm (LOC_OS02G08530-cb003) | thermal shift delta Tm (LOC_OS02G14120-cb001) | thermal shift delta Tm (LOC_OS02G17970-cb001) | thermal shift delta Tm (LOC_OS02G45750-cb003) | thermal shift delta Tm (LOC_OS02G54510-cb004) | thermal shift delta Tm (LOC_OS03G04050-cb001) | thermal shift delta Tm (LOC_OS03G12390-cb001) | thermal shift delta Tm (LOC_OS03G27990-cb004) | thermal shift delta Tm (LOC_OS03G50450-cb001) | thermal shift delta Tm (LOC_OS03G50810-cb003) | thermal shift delta Tm (LOC_OS04G35114-cb001) | thermal shift delta Tm (LOC_OS04G38480-cb003) | thermal shift delta Tm (LOC_OS04G41100-cb001)
1 | CN1CCN(c2ccc(Nc3cc(-c4cccc(-n5ccc6cc(C7CC7)cc(F)c6c5=O)c4CO)cn(C)c3=O)nc2)CC1 | 0.99 °C | 0.83 °C | 1.11 °C | 0.24 °C | -0.1 °C | 1.04 °C | 0.37 °C | 1.24 °C | 0.2 °C | 0.75 °C | 0.34 °C | -0.3 °C | 0.53 °C | -0.21 °C | 0.57 °C | 0.67 °C | 0.5 °C | 0.26 °C | 1.08 °C | 0.45 °C
2 | Cc1ccc(NC(=O)c2ccc(CN3CCN(C)CC3)cc2)cc1Nc1nccc(-c2cccnc2)n1 [Imatinib Mesylate (STI571)] | 1 °C | 0.66 °C | 0.7 °C | 0.06 °C | -0.58 °C | -0.12 °C | 0.51 °C | 1.09 °C | 0.52 °C | 0.04 °C | 0.55 °C | 0.16 °C | 0.17 °C | 0.88 °C | -0.03 °C | -0.05 °C | 0.09 °C | 0.75 °C | 0.34 °C | 0.59 °C
3 | CNC(=O)c1ccc(Nc2ncc(C(F)(F)F)c(NCc3nccnc3N(C)S(C)(=O)=O)n2)cc1 | 0.61 °C | 2.42 °C | 1.41 °C | 0.96 °C | 1.45 °C | 7.62 °C | 0.24 °C | 2.72 °C | 6.02 °C | 0.65 °C | 9.52 °C | 1.99 °C | 0.04 °C | 5.45 °C | 3.54 °C | 2.16 °C | 4.32 °C | 5.66 °C | 2.85 °C | 1.45 °C
4 | O=C(c1ccc(F)c(F)c1Nc1ccc(I)cc1F)N1CC(O)([C@@H]2CCCCN2)C1 [Cobimetinib (GDC-0973, RG7420)] | 2.49 °C | 0.82 °C | 1.16 °C | 0.52 °C | 0.36 °C | 0.54 °C | 0.48 °C | 1.02 °C | 1.18 °C | 0.97 °C | 1.13 °C | 0.05 °C | 0.77 °C | -0.17 °C | 0.68 °C | 0.95 °C | 0.43 °C | 0.76 °C | 0.54 °C | 0.19 °C
5 | O=C1c2c(O)cc(O)cc2OC(c2ccc(O)c(O)c2)C1O (stereo not given) [Taxifolin (Dihydroquercetin)] | 1.27 °C | 0.28 °C | 0.38 °C | 0.25 °C | 0.07 °C | 0.29 °C | 0.09 °C | 0.73 °C | 0.32 °C | 0.67 °C | 0.74 °C | -0.16 °C | 0.4 °C | 0.47 °C | 0.2 °C | 0.2 °C | 0.08 °C | 0.29 °C | 0.17 °C | 0.5 °C
6 | CN(C)C[C@@H]1CCn2cc(c3ccccc32)C2=C(C(=O)NC2=O)c2cn(c3ccccc23)CCO1 | 2.1 °C | 0.51 °C | 2.42 °C | 0.43 °C | 0.03 °C | 0.53 °C | 0.54 °C | 1.19 °C | 2.29 °C | 1.69 °C | -0.25 °C | 0.16 °C | 0.36 °C | 0.08 °C | 0.5 °C | -0.45 °C | 1.85 °C | 6.19 °C | 2.42 °C | 0.73 °C
7 | C=CC(=O)N1CC[C@@H](Oc2nc(Nc3ccc(N4CCC(N5CCN(C)CC5)CC4)cc3)c(C(N)=O)nc2CC)C1 [Naquotinib(ASP8273)] | 0.96 °C | 9.41 °C | 0.02 °C | 0.22 °C | 1.05 °C | 5.67 °C | -0.78 °C | 4.36 °C | 8.5 °C | 0.57 °C | 0 °C | 3.07 °C | 0.21 °C | 9.13 °C | 5.37 °C | 4.82 °C | 5.96 °C | 8.09 °C | 3.19 °C | 0.5 °C
8 | CCc1nc(C(N)=O)c(Nc2ccc(N3CCC(N4CCN(C)CC4)CC3)c(OC)c2)nc1NC1CCOCC1 [Gilteritinib (ASP2215)] | 4.25 °C | 11.5 °C | 1.96 °C | 1.07 °C | 4.03 °C | 5.09 °C | 1.35 °C | 5.51 °C | 13.1 °C | 1.65 °C | 9.25 °C | 3.16 °C | 0.4 °C | 9.74 °C | 8.74 °C | 5.63 °C | 8.56 °C | 11.4 °C | 6.15 °C | 0.57 °C
9 | CO[C@H]1C[C@@H]2CC[C@@H](C)[C@@](O)(O2)C(=O)C(=O)N2CCCC[C@H]2C(=O)O[C@H]([C@H](C)C[C@@H]2CC[C@@H](OP(C)(C)=O)[C@H](OC)C2)CC(=O)[C@H](C)/C=C(\C)[C@@H](O)[C@@H](OC)C(=O)[C@H](C)C[C@H](C)/C=C/C=C/C=C/1C [Ridaforolimus (Deforolimus, MK-8669)] | 0.89 °C | 1.16 °C | 0.84 °C | 0.17 °C | -0.64 °C | 0.14 °C | 0.4 °C | 0.57 °C | 0.4 °C | 0.27 °C | 0.46 °C | -0.33 °C | 0.25 °C | 0.04 °C | 0.01 °C | -0.11 °C | -0.15 °C | 0.34 °C | 0.98 °C | 0.85 °C
10 | C=CC(=O)N1CCC(Oc2cc3c(Nc4ccc(Cl)c(Cl)c4F)ncnc3cc2OC)CC1 [Poziotinib (HM781-36B)] | 0.31 °C | -0.17 °C | 0.72 °C | 0.26 °C | 0.45 °C | 0.11 °C | -0.05 °C | 1.45 °C | 1.12 °C | 0.35 °C | 2.04 °C | 1.05 °C | 0 °C | 3.61 °C | 0.49 °C | 1.57 °C | 0.16 °C | 4.23 °C | 1.12 °C | 0.18 °C
11 | O=c1cc(-c2ccccc2)oc2c(O)c(O)ccc12 [7,8-Dihydroxyflavone] | 5.23 °C | -0.01 °C | 3.2 °C | 1.34 °C | 0.96 °C | -0.06 °C | 2.73 °C | 1.59 °C | 0.71 °C | 3.29 °C | 1.01 °C | 0.54 °C | 1.54 °C | 0.5 °C | 0.49 °C | 0.77 °C | 0.46 °C | -0.74 °C | 0.33 °C | -0.06 °C
12 | COc1cc2c(Nc3ccc(NC(=O)c4ccccc4)cc3)ncnc2cc1OCCCN1CCOCC1 | 0.97 °C | 1.05 °C | 0.6 °C | 1.19 °C | 0.4 °C | 1.66 °C | 1.37 °C | 0.66 °C | 0.79 °C | 0.45 °C | 2.66 °C | 0.37 °C | 0.55 °C | 0.43 °C | 0.34 °C | 0.3 °C | 1.85 °C | 2.46 °C | 0.65 °C | 0.59 °C
